Rows were chosen to be rich in hits. Some 3.8% of all compounds tested hit in one or more screens of this group.
TIM10 inh – inhibits growth of TIM10 yeast strain; S. cerevisiae TIM10 strain growth, BacTiter-Glo luminescence, 24 h; inhibition, % at 10 µM; hit rate 1.4% among 330,000; AID 463195;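 active means inhibition of 40% or more at the single tested concentration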;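 further: wild-type TIM10 isogenic control strain grown at permissive 25 °C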
CR mimetic SO – yeast age-related superoxide inhibition as caloric restriction mimetic. S. cerevisiae aged cells, superoxide DHE fluorescence; stronger effect = lower value. superoxide response (% of plate mean), % at 10 µM. hit rate 0.18% among 330,000. AID 2690;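 active means superoxide response under a set limit, about three screen SD below normal, cut at about 65% in these data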;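 further: yeast aged for seven days with compound at 30 °C before DHE staining; 100% = average MFI of all compound-treated wells on the plate with controls excluded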
NALP3 yeast inh – blocks the NALP3 inflammasome reconstituted in yeast; Yeast reconstituted NLRP3/ASC/caspase-1, beta-gal luminescence, 24 h; inhibition, % at 10 µM; hit rate 0.39% among 330,000; AID 2825;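 active means inhibition of 50% or more; inactive means inhibition below 50%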;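 further: plate controls were induced DMSO wells for no effect and uninduced yeast grown without galactose for full effect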
tim23-1 inh – inhibits growth of tim23-1 mutant yeast | hit rate 1.3% among 330,000 | inhibition, % at 20 µM | AID 463212 | S. cerevisiae tim23-1 growth, BacTiter-Glo luminescence, 24 h;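 active means growth inhibition of the mutant yeast at or above 50%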;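 further: temperature-sensitive mutant grown at 25 °C; plate controls were DMSO-treated mutant yeast for no effect and medium wells lacking yeast for full effect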
tim10-1 inh – inhibits growth of tim10-1 mutant yeast. AID 463190. inhibition, % at 20 µM. hit rate 2.2% among 330,000. S. cerevisiae tim10-1 ts strain growth, BacTiter-Glo, 24 h;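 active means inhibition of at least 40%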;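 further: mutant grown at 25 °C; 0% = DMSO wells with yeast and 100% = wells holding no yeast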
NALP3 confirm – confirmation of NALP3 inhibitors in yeast; inhibition, % at 10 µM; hit rate 81% among 1,300; yeast expressing human NALP3, luminescence; shares compounds with NALP3 yeast inh; in the data active means inhibition above about 48%
Casp1-ASC yeast – caspase-1-ASC yeast counter-screen hit; shares compounds with NALP3 yeast inh; yeast expressing Caspase-1-ASC, luminescence counter screen; inhibition, % at 10 µM; hit rate 66% among 1,000
NALP3 retest – yeast NALP3 inhibition, confirmed on retest | AID 488794 | inhibition, % at 10 µM | hit rate 53% among 1,000 | shares compounds with NALP3 yeast inh | yeast expressing human NALP3, luminescence read-out
The depositor's hits bear a star. Unless noted, no stated cut-off is given here; in the data, active means inhibition above about 50%; inactive means the rest.

CC[C@]12CC[C@H](O)CC1=CCC1C2CC[C@]2(C)C(=O)CCC12 (stereo partly specified) was read as TIM10 inh -21.1, CR mimetic SO 78.8, NALP3 yeast inh 67.3*, tim23-1 inh -60.3, tim10-1 inh -15.7 and NALP3 confirm 59.7*.
Screening COc1ccc(C(C)=O)cc1CC(C(=O)c1ccc(F)cc1)N(C)C (stereo unspecified) returned TIM10 inh -6.3, CR mimetic SO 84.0, NALP3 yeast inh 13.5, tim23-1 inh 16.2 and tim10-1 inh 11.2.
`O=C(NC1CONC1=O)OCC(Cl)(Cl)Cl` (stereo unspecified) gave TIM10 inh -1.2, CR mimetic SO 110.0, NALP3 yeast inh -6.5, tim23-1 inh -3.1 and tim10-1 inh 4.9.
For Cc1cc2oc(=O)cc(-c3cc4ccccc4o3)c2cc1OC(=O)N(C)C the results were TIM10 inh -7.8, CR mimetic SO 90.1, NALP3 yeast inh 12.8, tim23-1 inh 23.5 and tim10-1 inh 29.1.
O=[N+]([O-])O[C@H]1CO[C@H]2[C@@H]1OC[C@H]2O[N+](=O)[O-] was read as TIM10 inh 4.4, CR mimetic SO 97.7, NALP3 yeast inh 2.8, tim23-1 inh 11.0 and tim10-1 inh 10.4.
O=C(CCC(=O)N1C[C@H]2C[C@@H](C1)c1cccc(=O)n1C2)NCc1cccc(C(F)(F)F)c1 was read as TIM10 inh -10.6, CR mimetic SO 95.5, NALP3 yeast inh 11.4, tim23-1 inh -6.9 and tim10-1 inh -14.3.
Screening S=C(NC1CCCCC1)N1CCC(c2cnc[nH]2)CC1 returned TIM10 inh 1.9, CR mimetic SO 77.7, NALP3 yeast inh 16.8, tim23-1 inh -11.1 and tim10-1 inh -7.9.
For CN(C)C(Cc1ccc(C#N)cc1)C(=O)c1ccccc1 (stereo unspecified) the results were TIM10 inh -7.0, CR mimetic SO 81.1, NALP3 yeast inh 7.7, tim23-1 inh 12.5 and tim10-1 inh 34.6.
CCCCn1c(O)c(C(C)=Nc2c(C)n(C)n(-c3ccccc3)c2=O)c(=O)[nH]c1=O was read as TIM10 inh 7.6, CR mimetic SO 97.3, NALP3 yeast inh 14.0, tim23-1 inh 11.8 and tim10-1 inh 8.5.
For N#CC(C#N)=Cc1ccc(-c2ccccc2)o1 the results were TIM10 inh 31.0, CR mimetic SO 102.0, NALP3 yeast inh 72.9*, tim23-1 inh 26.0, tim10-1 inh 17.8 and NALP3 confirm 74.2*.
`C[C@]12C[C@H](O)[C@@H](O)CC1=CCC1C2CC[C@@]2(C)C1CC[C@@H]2O` (stereo partly specified) gave TIM10 inh -6.2, CR mimetic SO 75.0, NALP3 yeast inh 54.8*, tim23-1 inh 12.9, tim10-1 inh 2.2 and NALP3 confirm 65.6*.
C[C@]12CC[C@@H](O)C[C@@H]1CC[C@@H]1[C@@H]2CC[C@]2(C)C(=O)CC[C@@H]12 was read as TIM10 inh -21.2, CR mimetic SO 75.5, NALP3 yeast inh 56.1*, tim23-1 inh 37.0, tim10-1 inh 21.6, NALP3 confirm 66.8*, Casp1-ASC yeast 59.8* and NALP3 retest 61.2*.
`C[C@]12CCC3[C@@H](CCC4=CC(=O)CC[C@@]43CO)C1CCC2=O` (stereo partly specified) gave TIM10 inh -13.9, CR mimetic SO 95.2, NALP3 yeast inh 1.1, tim23-1 inh 12.1 and tim10-1 inh 5.0.
Screening Fc1ccc(C(OCCN2CCN(CCCc3ccccc3)CC2)c2ccc(F)cc2)cc1 returned TIM10 inh -78.4, CR mimetic SO 97.1, NALP3 yeast inh 50.4*, tim23-1 inh -65.1, tim10-1 inh -54.5 and NALP3 confirm 59.2*.
Screening CC1CCN(c2cc(Br)c([N+](=O)[O-])cc2F)CC1 returned TIM10 inh -10.1, CR mimetic SO 101.3, NALP3 yeast inh 67.7*, tim23-1 inh 19.3, tim10-1 inh 15.0, NALP3 confirm 72.8*, Casp1-ASC yeast 77.3* and NALP3 retest 58.2*.

From PubChem BioAssay
